Laboratory results published in PubChem BioAssay (Tox21).
Results filed as inconclusive are left out. The source made the active and inactive calls. Unless noted, calls come from the whole dose curve; as a rule, active = well fitted curve in the direction sought with a large enough effect in the repeat runs; inconclusive = weak or mixed curves; inactive = no such curve, though single readings can be large; an effect the other way counts as inactive or inconclusive.

Experiments:
[1] = molecular target: Retinoic acid receptor RXR-alpha (Homo sapiens) (UniProt P19793); experiment: qHTS assay to identify small molecule agonists of the RXR signaling pathway (AID 1159527; calls by dose curve; note: nearly all actives have a fitted effect of over 35% in size)
Chain of Retinoic acid receptor RXR-alpha (Homo sapiens) (P19793 whole entry, looked up): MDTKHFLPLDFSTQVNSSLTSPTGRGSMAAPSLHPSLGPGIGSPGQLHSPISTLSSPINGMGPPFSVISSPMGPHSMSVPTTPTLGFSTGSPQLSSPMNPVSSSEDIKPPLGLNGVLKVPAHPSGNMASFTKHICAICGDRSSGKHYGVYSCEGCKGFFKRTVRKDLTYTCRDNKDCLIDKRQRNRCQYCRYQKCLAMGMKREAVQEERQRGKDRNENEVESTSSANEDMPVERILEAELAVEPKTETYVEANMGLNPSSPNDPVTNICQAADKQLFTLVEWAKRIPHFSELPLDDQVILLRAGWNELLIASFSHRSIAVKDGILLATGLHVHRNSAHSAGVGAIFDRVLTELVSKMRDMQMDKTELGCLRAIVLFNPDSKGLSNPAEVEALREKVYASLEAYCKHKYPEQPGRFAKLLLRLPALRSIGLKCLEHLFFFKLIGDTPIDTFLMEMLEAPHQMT
Procedure, shortened: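 qHTS of the Tox21 10K library in GeneBLAzer RXR-alpha HEK 293T cells carrying a beta-lactamase reporter […]; 16 hr treatment, 9-cis retinoic acid as agonist control, FRET read-out.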

[2] = qHTS assay to identify small molecule agonists of the RXR signaling pathway - cell viability counter screen (AID 1159529); note: series mostly up to about 77 µM; nearly all actives have a fitted effect of over 50% in size
Procedure, shortened: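 Cell viability is measured by CellTiter-Glo luminescence, 30 min at room temperature, in wells already read for beta-lactamase. Engineered HEK 293T cells (RXR-alpha-UAS-bla) are dosed 16 hr at 37 C. Tetraoctyl ammonium bromide serves as positive control.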

[3] = qHTS assay to identify small molecule antagonists of the retinoid acid receptor (RAR) signaling pathway - cell viability counter screen (AID 1159551); note: nearly all actives have a fitted effect of over 35% in size
Procedure, shortened: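 C3RL4 cells were seeded overnight at 37 C, then treated with compounds plus 1 uM (final) retinol for 6 h at 37 C. Viability was read as ATP by CellTiter-Glo luminescence after 30 min at room temperature.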

[4] = qHTS assay to identify small molecule antagonists of the retinoic acid receptor (RAR) signaling pathway (AID 1159552; note: nearly all actives have a fitted effect of over 50% in size)
Procedure, shortened: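 Quantitative HTS in C3RL4 RARE-luciferase reporter cells. Compounds were added with 1 uM (final) retinol; luminescence was read after 6 hr.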

[5] = qHTS assay to identify small molecule agonists of the retinoic acid receptor (RAR) signaling pathway (AID 1159553)
Procedure, shortened: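 C3RL4 cells carrying a RARE luciferase reporter were plated overnight at 37 C, then exposed to compounds in DMSO for 6 hr at 37 C and 5% CO2. Luminescence was read 30 min after luciferase reagent addition at room temperature.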

[6] = qHTS assay to identify small molecule antagonists of the estrogen related receptor (ERR) signaling pathway - cell viability counter screen (AID 1224818);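 note: series mostly up to about 46 µM; viability measured after 17.5 h of compound exposure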
Procedure, shortened: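 ERR reporter cells plated 6 h at 37 C/5% CO2, then compounds in DMSO pin-transferred and incubated 17.5 h at 37 C. Viability read as CellTiter-Fluor fluorescence after 30 min at 37 C.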

[7] = qHTS assay to identify small molecule antagonists of the estrogen related receptor signaling pathway with the pleiotropic PPARgamma coactivator (PGC) cell viability counter screen (AID 1224822; note: series mostly up to about 46 µM)
Procedure, shortened: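 PGC/ERR cells were seeded at 2,000 cells/well, rested 6 h at 37 C/5% CO2, then given compounds in DMSO by pin tool and incubated 17.5 h at 37 C. Viability came from CellTiter-Fluor fluorescence after 30 min.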

[8] = qHTS assay to identify small molecule antagonists of the estrogen related receptor (ERR) signaling pathway from Tox21 library - cell viability counter screen (AID 1224834); note: nearly all actives have a fitted effect of over 30% in size
Procedure, shortened: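 ERR reporter cells were plated 6 h before compound addition, then exposed to test compounds in DMSO for 17.5 h at 37 C. Viability was read as CellTiter-Fluor fluorescence after a 30-minute incubation at 37 C.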

[9] = molecular target: Luciferin 4-monooxygenase (Photinus pyralis) (UniProt P08659); experiment: qHTS assay to identify small molecule inhibitors of firefly luciferase (AID 1224835); note: series mostly up to about 120 µM; nearly all actives have a fitted effect of over 25% in size
Chain of Luciferin 4-monooxygenase (Photinus pyralis) (P08659 whole entry, looked up): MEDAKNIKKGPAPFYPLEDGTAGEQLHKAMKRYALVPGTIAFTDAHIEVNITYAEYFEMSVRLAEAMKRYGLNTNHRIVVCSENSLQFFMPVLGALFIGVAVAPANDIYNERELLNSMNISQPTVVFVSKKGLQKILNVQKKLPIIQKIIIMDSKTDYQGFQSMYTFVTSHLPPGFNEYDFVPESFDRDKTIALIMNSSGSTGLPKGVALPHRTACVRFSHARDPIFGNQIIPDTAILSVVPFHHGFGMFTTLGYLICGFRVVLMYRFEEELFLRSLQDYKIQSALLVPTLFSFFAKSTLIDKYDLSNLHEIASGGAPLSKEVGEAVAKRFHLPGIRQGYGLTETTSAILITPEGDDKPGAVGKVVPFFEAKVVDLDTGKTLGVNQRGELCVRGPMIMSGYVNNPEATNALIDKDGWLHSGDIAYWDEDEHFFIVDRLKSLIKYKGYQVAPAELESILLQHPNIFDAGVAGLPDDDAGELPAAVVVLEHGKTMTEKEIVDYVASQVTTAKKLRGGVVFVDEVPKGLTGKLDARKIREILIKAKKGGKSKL
Procedure, shortened: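 Quantitative HTS format; KM concentrations of both substrates. Purified P. pyralis FLuc activity quantified from luminescence images.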

[10] = qHTS assay to identify small molecule agonists of the constitutive androstane receptor (CAR) signaling pathway - cell viability counter screen (AID 1224836); note: series mostly up to about 92 µM; nearly all actives have a fitted effect of over 45% in size
Procedure, shortened: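 Counter screen multiplexed with the CAR reporter readout: HepG2 cells co-transfected with hCAR and the CYP2B6-2.2kb construct receive a 15-concentration compound series and 0.75 uM PK11195 (final), then CellTiter-Fluor fluorescence is read after 23 h.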

[11] = qHTS assay to identify small molecule antagonists of the constitutive androstane receptor (CAR) signaling pathway - cell viability counter screen (AID 1224837); note: series mostly up to about 92 µM; nearly all actives have a fitted effect of over 45% in size
Procedure, shortened: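 HepG2 cells stably expressing hCAR and a CYP2B6-2.2kb reporter were plated and pre-incubated 4 hr at 37 C/5% CO2, then given compounds at 15 concentrations plus 50 nM CITCO (final). After 23 hr, viability was read by CellTiter-Fluor fluorescence.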

[12] = molecular target: Nuclear receptor subfamily 1 group I member 3 (Homo sapiens) (UniProt Q14994); experiment: qHTS assay to identify small molecule antagonists of the constitutive androstane receptor (CAR) signaling pathway (AID 1224838); note: nearly all actives have a fitted effect of over 40% in size
Chain of Nuclear receptor subfamily 1 group I member 3 (Homo sapiens) (Q14994 whole entry, looked up): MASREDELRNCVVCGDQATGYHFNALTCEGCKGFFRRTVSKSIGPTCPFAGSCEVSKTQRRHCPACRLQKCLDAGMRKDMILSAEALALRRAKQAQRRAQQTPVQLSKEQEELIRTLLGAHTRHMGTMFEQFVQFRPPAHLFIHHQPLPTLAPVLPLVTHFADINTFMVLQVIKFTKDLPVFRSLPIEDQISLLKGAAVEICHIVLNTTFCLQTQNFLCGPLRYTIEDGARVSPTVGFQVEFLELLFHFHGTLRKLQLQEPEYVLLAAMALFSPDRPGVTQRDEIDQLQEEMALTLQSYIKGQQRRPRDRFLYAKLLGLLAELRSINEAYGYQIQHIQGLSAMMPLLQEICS
Procedure, shortened: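 HepG2 cells stably co-transfected with hCAR and a CYP2B6-2.2kb luciferase reporter were seeded 4 h before compound addition at 15 concentrations. Cells were stimulated with 50 nM CITCO (final) for 24 h at 37 C; luciferase luminescence was then read.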

[13] = molecular target: Nuclear receptor subfamily 1 group I member 3 (Homo sapiens) (UniProt Q14994); experiment: qHTS assay to identify small molecule agonists of the constitutive androstane receptor (CAR) signaling pathway (AID 1224839); note: series mostly up to about 92 µM; nearly all actives have a fitted effect of over 15% in size
Procedure, shortened: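 A 15-concentration quantitative screen uses HepG2 cells co-transfected stably with human CAR and CYP2B6-2.2kb reporter. Treatment lasts 24 h with 0.75 uM PK11195 final present; ONE-Glo luminescence is the signal.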

[14] = qHTS assay to identify small molecule agonists of the estrogen related receptor (ERR) signaling pathway (AID 1224820)
Procedure, shortened: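 ERR reporter cells (NTP line) plated 2,000/well, incubated 6 h at 37 C/5% CO2, then pinned with compounds in DMSO and held 18 h at 37 C. One-Glo added; luminescence read after 30 min at room temperature.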

[15] = tested on: estrogen-related receptor alpha (ERRalpha) with PGC-1alpha coactivator, human; experiment: qHTS assay to identify small molecule antagonists of the estrogen related receptor signaling pathway with the pleiotropic PPARgamma coactivator (PGC) (AID 1224821; calls by dose curve;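 note: series mostly up to about 46 µM; lower luminescence signal means antagonism of PGC/ERR signalling; nearly all actives have a fitted effect of over 50% in size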)
Procedure, shortened: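 Cells engineered for PGC/ERR signalling (line from NTP) were plated 6 h at 37 C/5% CO2, then exposed to DMSO-dissolved compound for 18 h at 37 C. Luciferase activity was read by One-Glo luminescence after 30 min at room temperature.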

[16] = qHTS assay to identify small molecule agonists of the estrogen related receptor signaling pathway with the pleiotropic PPARgamma coactivator (PGC) (AID 1224823)
Procedure, shortened: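 PGC/ERR reporter cells were seeded, rested 6 h at 37 C/5% CO2, then exposed to compounds in DMSO by pin transfer for 18 h at 37 C. Luciferase activity was read as luminescence after One-Glo reagent and 30 min at room temperature.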

[17] = qHTS assay to identify small molecule antagonists of the estrogen related receptor signaling pathway with the pleiotropic PPARgamma coactivator (PGC) from Tox21 10K library (AID 1224841; call rule not given here; note: series mostly up to about 92 µM; actives are mostly falling curves and most rising ones were filed inactive; nearly all actives have a fitted effect of over 50% in size)
Procedure, shortened: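 PGC/ERR reporter cells were seeded at 2,000 cells/well and held 6 hours at 37 C/5% CO2 before pin-tool addition of compounds in DMSO. After 18 hours at 37 C, One-Glo was added and luminescence read after 30 minutes at room temperature.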

[18] = qHTS assay to identify small molecule agonists of the estrogen related receptor signaling pathway with the pleiotropic PPARgamma coactivator (PGC) from Tox21 10K library (AID 1224842); note: nearly all actives have a fitted effect of over 15% in size
Procedure, shortened: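 PGC/ERR reporter cells (NTP line) were seeded 2,000 per well, rested 6 h at 37 C/5% CO2, then pin-dosed with compounds in DMSO for 18 h at 37 C; luciferase read by One-Glo luminescence after 30 min at room temperature.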

[19] = qHTS assay to identify small molecule antagonists of the estrogen related receptor signaling pathway with the pleiotropic PPARgamma coactivator (PGC) from Tox21 10K library - cell viability counter screen (AID 1224840; active = well fitted cell-killing curve with a large enough effect in the repeat runs, not every such curve was filed as active; note: nearly all actives have a fitted effect of over 40% in size)
Procedure, shortened: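 PGC/ERR cells were seeded at 2,000 cells/well and left 6 hours at 37 C/5% CO2 before pin-tool addition of compounds in DMSO. After 17.5 hours at 37 C, CellTiter-Fluor was added and fluorescence read 30 minutes later.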

[20] = qHTS assay to identify small molecule antagonists of the estrogen related receptor (ERR) signaling pathway (AID 1224819)
Procedure, shortened: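 ERR reporter cells were plated at 2,000 cells/well and left 6 h at 37 C/5% CO2 before pin-tool transfer of compounds in DMSO. After 18 h at 37 C, One-Glo was added and luminescence was read 30 min later at room temperature.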
% is set by controls: 0 for no effect and ±100 for the full control effect.

COc1ccccc1OCC(O)CN1CCN(CC(=O)Nc2c(C)cccc2C)CC1 (centres undefined)
inactive: Potency [1] | Potency [2] | outcome [3] | Potency [4] | Potency [5] | outcome [6] | outcome [7] | Potency [8] | Potency [9] | Potency [10] | Potency [11] | Potency [12]

NCCCNCCSP(=O)(O)O
inactive: activation [1] 10.3% [at 6.98 µM] | activity change, negative = cytotoxicity [2] 8.34% [at 6.97 µM] | activity change, negative = cytotoxicity [3] 1.85% [at 8.39 µM] | activity, negative = inhibition [4] 8.45% [at 8.39 µM] | activation [5] -0.783% [at 8.36 µM] | outcome [6] | outcome [7] | viability change, negative = cytotoxic [8] 2.57% [at 8.39 µM] | activity change, negative = inhibition [9] 0.729% [at 10.5 µM] | viability change, negative = cytotoxic [10] 10.5% [at 8.39 µM] | activity change, negative = cytotoxicity [11] 2.76% [at 8.39 µM] | activity, negative = inhibition [12] -1.02% [at 8.39 µM] | activation [13] -1.23% [at 8.39 µM]

CCOC(=O)Nc1ccc(NCc2ccc(F)cc2)nc1N
inactive: Potency [1] | Potency [2] | outcome [3] | Potency [4] | Potency [5] | outcome [6] | outcome [14] | outcome [15] | outcome [7] | outcome [16] | Potency [8] | Potency [9] | Potency [10] | Potency [11] | Potency [12] | Potency [13] | Potency [17] | outcome [18]

Nc1ccc(S(=O)(=O)Nc2ccnn2-c2ccccc2)cc1
inactive: Potency [1] | Potency [2] | activity change, negative = cytotoxicity [3] 2.06% [at 19 µM] | activity, negative = inhibition [4] -19.4% [at 19 µM] | Potency [5] | outcome [6] | outcome [7] | viability change, negative = cytotoxic [8] -1.42% [at 19 µM] | activity change, negative = inhibition [9] 8.37% [at 23.6 µM] | viability change, negative = cytotoxic [10] 4.16% [at 19 µM] | activity change, negative = cytotoxicity [11] 3.82% [at 19 µM] | activity, negative = inhibition [12] 0.346% [at 19 µM] | activation [13] -2.19% [at 19 µM] | viability change, negative = cytotoxic [19] 2.18% [at 19 µM]

CCCN(CCC)CCc1cccc2c1CC(=O)N2
inactive: Potency [1] | Potency [2] | outcome [3] | Potency [4] | Potency [5] | outcome [6] | outcome [7] | Potency [8] | Potency [9] | Potency [10] | Potency [13] | Potency [19]

Cc1nc2c([nH]1)c(=O)n(C)c(=O)n2Cc1ccco1
inactive: Potency [1] | Potency [2] | outcome [3] | Potency [4] | Potency [5] | outcome [6] | outcome [7] | Potency [8] | Potency [9] | Potency [10] | Potency [12] | Potency [13] | Potency [19]

COC(=O)[C@@H](N)Cc1ccc(O)c(O)c1
inactive: Potency [1] | Potency [2] | outcome [3] | Potency [4] | Potency [5] | outcome [6] | outcome [20] | outcome [14] | outcome [15] | outcome [7] | outcome [16] | Potency [8] | Potency [9] | Potency [10] | Potency [19] | outcome [18]

CCO/C([O-])=N/c1c[n+](N2CCOCC2)no1
inactive: Potency [1] | Potency [2] | outcome [3] | Potency [4] | Potency [5] | outcome [6] | outcome [20] | outcome [14] | outcome [15] | outcome [7] | outcome [16] | Potency [8] | Potency [9] | Potency [10] | Potency [19] | outcome [18]
